Source: PubChem BioAssay (EPA / NIEHS)
Results filed as inconclusive are left out. Active and inactive are the calls of the source. How the source made its calls: active means hit-call score of the fitted dose curve at least 0.9, where 1 is the maximum; inconclusive means response in the unintended direction; inactive means score below 0.9.

Columns and labels:
[1] = target: human IkappaB Kinase alpha (IKKa), CHUK (gene 1147) (UniProt O15111); assay: NVS_ENZ_hIKKa: NovaScreen (NVS) Enzymatic Assay for human IkappaB Kinase alpha (IKKa) (AID 2283167)
Procedure, shortened: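 Compounds first run in duplicate at 25 uM, those meeting threshold (e.g. 30% inhibition) retested to maximum 50 uM. Enzyme activity of recombinant IKKa measured by fluorescence with electrophoretic mobility shift separation, 1 hour post-dosing, DMSO baseline.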

[2] = target: human Mitogen-Activated Protein Kinase 1 (MAPK 1), MAPK1 (gene 5594) (UniProt P28482); assay: NVS_ENZ_hMAPK1: NovaScreen (NVS) Enzymatic Assay for human Mitogen-Activated Protein Kinase 1 (MAPK 1) (AID 2283175)
Procedure, shortened: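 Cell-free recombinant human MAPK1 enzymatic assay, fluorescence/electrophoretic mobility shift read at 1 h; loss of signal vs DMSO. Primary screen in duplicate at 25 uM; actives (e.g. ≥30% inhibition) run as concentration-response up to 50 uM.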

[3] = target: human Matrix Metalloproteinase-7 (MMP7), MMP7 (gene 4316) (UniProt P09237); assay: NVS_ENZ_hMMP7: NovaScreen (NVS) Enzymatic Assay for human Matrix Metalloproteinase-7 (MMP7) (AID 2283183)
Procedure, shortened: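 Compounds first tested at 25 uM in duplicate, then at up to 50 uM in concentration series if active. Protease activity measured by fluorescence intensity 1 h after dosing, with fitting relative to DMSO.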

[4] = target: human Mitogen- and Stress-activated Protein Kinase-1 (Msk1), RPS6KA5 (gene 9252) (UniProt O75582); assay: NVS_ENZ_hMsk1: NovaScreen (NVS) Enzymatic Assay for human Mitogen- and Stress-activated Protein Kinase-1 (Msk1) (AID 2283187)
Procedure, shortened: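 Chemicals first run in duplicate at 25 uM, with actives followed up in singleton concentration series to 50 uM maximum. Enzyme activity came from substrate/product mobility-shift separation with fluorescence detection after 1 h incubation of the recombinant protein.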

[5] = target: human NIMA (Never In Mitosis Gene A)-Related Kinase 2 (NEK2), NEK2 (gene 4751) (UniProt P51955); assay: NVS_ENZ_hNEK2: NovaScreen (NVS) Enzymatic Assay for human NIMA (Never In Mitosis Gene A)-Related Kinase 2 (NEK2) (AID 2283188)
Procedure, shortened: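 Compounds were first screened in duplicate at 25 uM, with actives followed up in concentration series. Recombinant NEK2 activity, cell-free, was read 1 h after dosing by fluorescence intensity after mobility-shift separation. Signal loss was scored against DMSO.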

[6] = target: cAMP-dependent protein kinase catalytic subunit alpha (Homo sapiens) (UniProt P17612); assay: NVS_ENZ_hPKA: NovaScreen (NVS) Enzymatic Assay for human Protein Kinase A (PKA) (AID 2283192)
Procedure, shortened: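 Cell-free kinase activity read by fluorescence after mobility-shift separation of substrate and product, 1 h post-dosing. Single-concentration duplicate screen (25 uM) preceded singleton concentration series (top 50 uM); loss of signal versus DMSO.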

[7] = target: human Matrix Metalloproteinase-2 (MMP2), MMP2 (gene 4313) (UniProt P08253); assay: NVS_ENZ_hMMP2: NovaScreen (NVS) Enzymatic Assay for human Matrix Metalloproteinase-2 (MMP2) (AID 2283184)
Procedure, shortened: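 Compounds first screened in duplicate at a single 25 uM, with actives followed up in concentration series. Recombinant human MMP2 cleaves a fluorogenic substrate; fluorescence taken at 1 h, inhibition fitted relative to DMSO.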

[8] = target: human Matrix Metalloproteinase-9 (MMP9), MMP9 (gene 4318) (UniProt P14780); assay: NVS_ENZ_hMMP9: NovaScreen (NVS) Enzymatic Assay for human Matrix Metalloproteinase-9 (MMP9) (AID 2283190);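 further: cell-free recombinant MMP9 protease activity read by fluorescent substrate signal; active means inhibition seen as loss of fluorescence signal versus DMSO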
Procedure, shortened: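 Cell-free fluorescence-intensity enzyme activity assay using extracted protein, read 1 h after dosing. Loss of signal versus DMSO baseline indicates inhibition; primary screen in duplicate at 25 uM, actives followed up in concentration series.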

[9] = target: human p21 Activated Kinase 4 (PAK4), PAK4 (gene 10298) (UniProt O96013); assay: NVS_ENZ_hPAK4: NovaScreen (NVS) Enzymatic Assay for human p21 Activated Kinase 4 (PAK4) (AID 2283189)
Procedure, shortened: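 Extracted PAK4 enzyme activity read by fluorescence with mobility-shift separation 1 h after chemical addition. Duplicate single-concentration screen at 25 uM, DMSO as negative control.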

[10] = target: Mitogen-activated protein kinase 3 (Homo sapiens) (UniProt P27361); assay: NVS_ENZ_hMAPK3: NovaScreen (NVS) Enzymatic Assay for human Mitogen-Activated Protein Kinase 3 (MAPK 3) (AID 2283177)
Procedure, shortened: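 Chemicals were first tested in duplicate at 25 uM, with hits re-run as concentration series (max 50 uM). Recombinant enzyme activity, measured 1 h post-dose in a cell-free format, was read by fluorescence/mobility shift relative to DMSO.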

[11] = target: human MAP Kinase-Activated Protein Kinase 2 (MAPKAPK2), MAPKAPK2 (gene 9261) (UniProt P49137); assay: NVS_ENZ_hMAPKAPK2: NovaScreen (NVS) Enzymatic Assay for human MAP Kinase-Activated Protein Kinase 2 (MAPKAPK2) (AID 2283178)
Procedure, shortened: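 Chemicals screened in duplicate at 25 uM, then to 50 uM top concentration in concentration-response, against recombinant human MAPKAPK2; substrate conversion read 1 hr post-dosing by fluorescence after electrophoretic mobility-shift separation, loss-of-signal relative to DMSO.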

[12] = target: Collagenase 3 (Homo sapiens) (UniProt P45452); assay: NVS_ENZ_hMMP13: NovaScreen (NVS) Enzymatic Assay for human Matrix Metalloproteinase-13 (MMP13) (AID 2283182)
Procedure, shortened: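 Recombinant MMP13 cleaving fluorescent substrate, cell-free, measured 1 h after dosing. Primary duplicate screen at 25 uM; actives tested in concentration-response up to 50 uM; loss of signal relative to DMSO.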

[13] = target: human Matrix Metalloproteinase-3 (MMP3), MMP3 (gene 4314) (UniProt P08254); assay: NVS_ENZ_hMMP3: NovaScreen (NVS) Enzymatic Assay for human Matrix Metalloproteinase-3 (MMP3) (AID 2283185)
Procedure, shortened: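 Fluorescent substrate turnover by recombinant MMP3 read after 1 h, signal loss scored against DMSO. Compounds first run in duplicate at 25 uM single dose, then actives confirmed by concentration series.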

Chain of human p21 Activated Kinase 4 (PAK4), PAK4 (gene 10298) (O96013 whole entry, looked up): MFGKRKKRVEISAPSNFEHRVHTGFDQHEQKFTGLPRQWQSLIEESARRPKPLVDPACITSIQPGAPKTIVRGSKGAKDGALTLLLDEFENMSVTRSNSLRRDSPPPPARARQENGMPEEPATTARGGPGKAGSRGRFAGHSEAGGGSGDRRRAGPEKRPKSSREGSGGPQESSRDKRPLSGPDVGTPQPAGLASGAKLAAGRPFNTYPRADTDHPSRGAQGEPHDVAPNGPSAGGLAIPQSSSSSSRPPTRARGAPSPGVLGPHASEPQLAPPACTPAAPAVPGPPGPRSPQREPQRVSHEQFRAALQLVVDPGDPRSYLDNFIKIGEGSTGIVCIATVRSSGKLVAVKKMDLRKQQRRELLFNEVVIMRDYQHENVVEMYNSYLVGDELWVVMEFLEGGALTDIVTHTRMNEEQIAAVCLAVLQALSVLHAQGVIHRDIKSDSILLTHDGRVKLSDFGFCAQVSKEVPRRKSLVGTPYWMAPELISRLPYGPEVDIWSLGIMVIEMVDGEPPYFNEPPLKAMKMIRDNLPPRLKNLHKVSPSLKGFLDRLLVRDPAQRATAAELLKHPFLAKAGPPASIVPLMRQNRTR
Chain of human Matrix Metalloproteinase-7 (MMP7), MMP7 (gene 4316) (P09237 whole entry, looked up): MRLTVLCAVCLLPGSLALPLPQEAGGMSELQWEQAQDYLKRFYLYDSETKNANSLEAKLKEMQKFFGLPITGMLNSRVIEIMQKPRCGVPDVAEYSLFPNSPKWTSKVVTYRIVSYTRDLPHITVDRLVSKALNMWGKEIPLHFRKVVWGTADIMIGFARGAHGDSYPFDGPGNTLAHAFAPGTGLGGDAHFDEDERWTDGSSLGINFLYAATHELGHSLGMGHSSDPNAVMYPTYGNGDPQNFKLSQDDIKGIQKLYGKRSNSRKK
Chain of human Mitogen- and Stress-activated Protein Kinase-1 (Msk1), RPS6KA5 (gene 9252) (O75582 whole entry, looked up): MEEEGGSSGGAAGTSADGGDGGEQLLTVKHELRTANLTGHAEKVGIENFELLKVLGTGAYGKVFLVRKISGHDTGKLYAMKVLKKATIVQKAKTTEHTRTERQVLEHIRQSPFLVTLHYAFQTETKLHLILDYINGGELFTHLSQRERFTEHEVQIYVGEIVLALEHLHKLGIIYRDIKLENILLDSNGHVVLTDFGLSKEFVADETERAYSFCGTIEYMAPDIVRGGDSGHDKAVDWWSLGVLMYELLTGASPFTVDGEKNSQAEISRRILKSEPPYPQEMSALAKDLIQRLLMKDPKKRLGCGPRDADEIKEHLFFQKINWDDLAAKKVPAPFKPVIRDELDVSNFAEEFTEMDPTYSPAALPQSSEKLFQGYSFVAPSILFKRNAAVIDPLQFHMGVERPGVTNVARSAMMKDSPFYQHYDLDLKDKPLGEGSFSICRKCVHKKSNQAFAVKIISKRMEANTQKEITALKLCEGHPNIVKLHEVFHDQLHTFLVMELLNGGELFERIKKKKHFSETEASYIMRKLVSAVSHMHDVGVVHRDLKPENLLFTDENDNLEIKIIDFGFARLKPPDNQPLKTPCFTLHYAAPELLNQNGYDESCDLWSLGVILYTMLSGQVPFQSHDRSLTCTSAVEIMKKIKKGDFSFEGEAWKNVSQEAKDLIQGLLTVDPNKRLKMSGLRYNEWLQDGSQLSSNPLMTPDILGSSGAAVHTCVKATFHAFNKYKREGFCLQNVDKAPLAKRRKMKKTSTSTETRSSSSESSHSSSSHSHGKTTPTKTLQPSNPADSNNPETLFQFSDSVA
Chain of human IkappaB Kinase alpha (IKKa), CHUK (gene 1147) (O15111 whole entry, looked up): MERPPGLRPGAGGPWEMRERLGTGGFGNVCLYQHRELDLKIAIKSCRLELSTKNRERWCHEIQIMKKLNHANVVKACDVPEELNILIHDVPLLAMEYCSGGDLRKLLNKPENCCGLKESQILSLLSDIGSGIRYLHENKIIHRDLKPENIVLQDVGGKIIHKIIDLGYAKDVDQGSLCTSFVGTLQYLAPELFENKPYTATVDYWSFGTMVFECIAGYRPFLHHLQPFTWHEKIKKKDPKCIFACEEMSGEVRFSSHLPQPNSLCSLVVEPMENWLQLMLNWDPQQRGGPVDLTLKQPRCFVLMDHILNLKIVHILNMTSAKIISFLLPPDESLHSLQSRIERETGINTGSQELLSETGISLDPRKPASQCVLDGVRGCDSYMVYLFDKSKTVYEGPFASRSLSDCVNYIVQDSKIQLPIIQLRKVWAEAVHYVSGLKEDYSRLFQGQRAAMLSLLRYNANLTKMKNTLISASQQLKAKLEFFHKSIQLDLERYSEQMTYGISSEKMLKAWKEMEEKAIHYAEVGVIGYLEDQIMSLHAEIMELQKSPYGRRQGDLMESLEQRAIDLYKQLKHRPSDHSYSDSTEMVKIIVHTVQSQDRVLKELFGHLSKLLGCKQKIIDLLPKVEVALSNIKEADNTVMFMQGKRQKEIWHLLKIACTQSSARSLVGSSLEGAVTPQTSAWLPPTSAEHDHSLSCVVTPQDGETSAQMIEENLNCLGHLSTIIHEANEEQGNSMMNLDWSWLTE
Chain of human Matrix Metalloproteinase-2 (MMP2), MMP2 (gene 4313) (P08253 whole entry, looked up): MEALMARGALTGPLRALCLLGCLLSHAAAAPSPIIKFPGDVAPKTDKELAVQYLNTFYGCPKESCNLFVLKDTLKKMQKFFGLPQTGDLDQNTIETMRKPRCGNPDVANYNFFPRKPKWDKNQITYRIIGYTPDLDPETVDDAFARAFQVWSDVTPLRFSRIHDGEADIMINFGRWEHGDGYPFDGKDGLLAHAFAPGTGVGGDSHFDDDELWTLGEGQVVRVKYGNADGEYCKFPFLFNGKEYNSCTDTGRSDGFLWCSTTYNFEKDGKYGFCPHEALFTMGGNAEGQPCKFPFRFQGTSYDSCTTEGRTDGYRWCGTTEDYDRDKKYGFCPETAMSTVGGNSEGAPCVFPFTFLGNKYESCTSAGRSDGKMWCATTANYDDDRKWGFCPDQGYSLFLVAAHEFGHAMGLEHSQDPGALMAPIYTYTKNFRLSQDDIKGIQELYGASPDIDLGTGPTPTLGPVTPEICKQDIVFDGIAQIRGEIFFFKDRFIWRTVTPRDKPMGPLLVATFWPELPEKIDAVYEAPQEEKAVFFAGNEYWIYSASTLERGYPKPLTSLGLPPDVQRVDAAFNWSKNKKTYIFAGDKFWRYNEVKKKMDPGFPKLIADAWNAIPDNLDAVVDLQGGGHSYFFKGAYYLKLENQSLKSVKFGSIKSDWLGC
Chain of Mitogen-activated protein kinase 3 (Homo sapiens) (P27361 whole entry, looked up): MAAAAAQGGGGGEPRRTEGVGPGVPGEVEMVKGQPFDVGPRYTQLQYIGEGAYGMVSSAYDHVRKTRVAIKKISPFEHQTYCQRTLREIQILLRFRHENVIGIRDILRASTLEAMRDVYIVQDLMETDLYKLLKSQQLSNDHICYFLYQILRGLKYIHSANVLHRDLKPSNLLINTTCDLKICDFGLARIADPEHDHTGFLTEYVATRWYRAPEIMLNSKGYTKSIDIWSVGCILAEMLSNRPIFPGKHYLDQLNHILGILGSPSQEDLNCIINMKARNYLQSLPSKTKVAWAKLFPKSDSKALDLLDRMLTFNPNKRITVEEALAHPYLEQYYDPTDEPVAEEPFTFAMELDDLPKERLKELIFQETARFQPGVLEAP
Chain of human Mitogen-Activated Protein Kinase 1 (MAPK 1), MAPK1 (gene 5594) (P28482 whole entry, looked up): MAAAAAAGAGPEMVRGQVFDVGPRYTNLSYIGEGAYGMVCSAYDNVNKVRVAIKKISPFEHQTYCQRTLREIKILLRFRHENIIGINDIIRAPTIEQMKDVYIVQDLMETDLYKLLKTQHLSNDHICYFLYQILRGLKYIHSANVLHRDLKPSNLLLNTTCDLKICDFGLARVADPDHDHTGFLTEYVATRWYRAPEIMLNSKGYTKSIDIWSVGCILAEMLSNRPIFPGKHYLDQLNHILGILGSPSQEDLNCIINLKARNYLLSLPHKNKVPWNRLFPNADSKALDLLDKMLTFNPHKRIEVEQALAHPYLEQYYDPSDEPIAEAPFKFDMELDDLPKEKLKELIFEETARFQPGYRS
Chain of human NIMA (Never In Mitosis Gene A)-Related Kinase 2 (NEK2), NEK2 (gene 4751) (P51955 whole entry, looked up): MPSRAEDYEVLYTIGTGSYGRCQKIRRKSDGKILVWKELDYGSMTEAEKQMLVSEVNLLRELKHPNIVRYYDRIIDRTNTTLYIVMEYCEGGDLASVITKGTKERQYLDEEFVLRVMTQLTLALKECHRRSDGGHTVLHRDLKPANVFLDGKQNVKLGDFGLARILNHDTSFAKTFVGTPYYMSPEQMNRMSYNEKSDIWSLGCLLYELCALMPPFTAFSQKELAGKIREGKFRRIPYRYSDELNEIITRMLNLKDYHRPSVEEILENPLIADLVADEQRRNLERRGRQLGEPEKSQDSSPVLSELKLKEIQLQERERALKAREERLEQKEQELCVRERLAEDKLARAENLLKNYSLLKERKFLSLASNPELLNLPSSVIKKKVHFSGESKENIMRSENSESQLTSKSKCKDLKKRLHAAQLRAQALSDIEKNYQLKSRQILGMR
Chain of human Matrix Metalloproteinase-3 (MMP3), MMP3 (gene 4314) (P08254 whole entry, looked up): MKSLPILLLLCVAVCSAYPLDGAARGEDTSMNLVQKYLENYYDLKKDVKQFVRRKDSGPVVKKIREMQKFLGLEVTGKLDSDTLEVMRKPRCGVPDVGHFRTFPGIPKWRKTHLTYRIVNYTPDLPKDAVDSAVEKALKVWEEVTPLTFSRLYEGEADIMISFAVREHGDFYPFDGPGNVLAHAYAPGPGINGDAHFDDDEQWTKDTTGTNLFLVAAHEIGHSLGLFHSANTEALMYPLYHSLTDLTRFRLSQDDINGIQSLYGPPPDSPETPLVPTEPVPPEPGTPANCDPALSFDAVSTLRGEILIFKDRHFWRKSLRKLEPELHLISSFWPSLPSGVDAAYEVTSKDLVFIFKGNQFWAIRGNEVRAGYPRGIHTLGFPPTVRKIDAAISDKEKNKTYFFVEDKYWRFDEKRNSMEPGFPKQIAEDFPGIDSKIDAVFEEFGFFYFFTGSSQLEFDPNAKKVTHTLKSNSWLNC

`O=S(=O)(O)C(F)(F)C(F)(F)C(F)(F)C(F)(F)C(F)(F)C(F)(F)F` was tested, and the outcome [1] was “inactive”, the outcome [2] was “inactive” and the outcome [3] was “inactive”.

`O=C(O)C(F)(F)C(F)(F)C(F)(F)C(F)(F)C(F)(F)C(F)(F)C(F)(F)C(F)(F)F` was tested, and the outcome [1] was “inactive”, the outcome [4] was “inactive” and the AC50 [5] was 40.7 µM (active). For the same compound, the outcome [6] was “inactive”.

With `CCNc1nc(NC(C)C)nc(SC)n1` the outcome [2] was “inactive”.

`O=C(O)C(F)(F)C(F)(F)C(F)(F)C(F)(F)C(F)(F)F` was tested, and the outcome [3] was “inactive”.

With `CC(C)C(=O)OCC(C)(C)C(OC(=O)C(C)C)C(C)C` (configuration not stated) the outcome [7] was “inactive” and the outcome [8] was “inactive”.

`CC1=C2C[C@H]3[C@@H](CC=C4C[C@@H](O)CC[C@@]43C)[C@@H]2CC[C@]12O[C@@H]1C[C@H](C)CN[C@H]1[C@H]2C` was tested, and the AC50 [4] was 19 µM (active), the outcome [9] was “inactive” and the outcome [6] was “inactive”.

With `Cc1cccc([N+](=O)[O-])c1` the outcome [10] was “inactive”.

In the case of `Cc1cccc(C)c1N`, the outcome [10] was “inactive”.

In the case of `CCOCCOC(C)=O`, the outcome [11] was “inactive”.

For `CCCCCCCCCC[N+](C)(C)CCCCCCCCCC`, the outcome [12] was “inactive”.

`Oc1ccc(C(c2ccc(O)cc2)(C(F)(F)F)C(F)(F)F)cc1` was tested, and the outcome [3] was “inactive”.

For `O=C(N[C@H]1CN2CCC1CC2)c1cc2ccoc2cn1`, the outcome [3] was “inactive”.

For `O=NN(c1ccccc1)c1ccccc1`, the outcome [7] was “inactive”.

`O=C(O)C(F)(F)C(F)(F)C(F)(F)C(F)(F)C(F)(F)C(F)(F)C(F)(F)C(F)(F)C(F)(F)F` was tested, and the AC50 [13] was 12.5 µM (active).

With `CO/C=C(/C(=O)OC)c1ccccc1COc1cccc(C(F)(F)F)n1` the outcome [13] was “inactive”.

`CCSC(=O)N(CC)C1CCCCC1` was tested, and the outcome [4] was “inactive”.

`c1cc2ccc3cccc4ccc(c1)c2c34` was tested, and the outcome [5] was “inactive”.

In the case of `ClC1=C(Cl)[C@]2(Cl)[C@@H]3[C@H]4C[C@H]([C@@H]5O[C@H]45)[C@@H]3[C@@]1(Cl)C2(Cl)Cl`, the outcome [9] was “inactive”.

In the case of `CN(C)CCO`, the outcome [9] was “inactive”.
